Columns and labels:
Assay in all cases: PBM binding z-score (relative to random genomic background probes); higher = stronger binding; sequences stand for … in GC…GCGATTGACAGCGTAGAATGAAGG
[1] = test system: FXR:RXRa (NR concentration 270 nM, RXRa partner concentration 90 nM)
Outline: (§1)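 Ligand-free nuclear receptor dimers were bound for 1 h to custom Agilent 4×180K protein-binding microarrays. Detection used antibodies against each partner (one per run). Binding z-scores rest on regression-normalized fluorescence, with random background probes as the reference.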

[2] = test system: LXRa:RXRa (NR concentration 270 nM, RXRa partner concentration 90 nM)
Outline: as §1

[3] = test system: LXRa homodimer (NR concentration 270 nM)
Outline: as §1

[4] = test system: LXRb:RXRa (NR concentration 270 nM, RXRa partner concentration 90 nM)
Outline: as §1

[5] = test system: LXRb homodimer (NR concentration 270 nM)
Outline: as §1

[6] = test system: PPARa:RXRa (NR concentration 270 nM, RXRa partner concentration 90 nM)
Outline: as §1

[7] = test system: PPARg:RXRa (NR concentration 180 nM, RXRa partner concentration 90 nM)
Outline: as §1

[8] = test system: PPARg:RXRa 270nM:90nM, anti-RXR (NR concentration 270 nM, RXRa partner concentration 90 nM)
Outline: as §1

[9] = test system: PPARg:RXRa 30nM:10nM, anti-RXR (NR concentration 30 nM, RXRa partner concentration 10 nM)
Outline: as §1

[10] = test system: PPARg:RXRa 90nM:30nM, anti-RXR (NR concentration 90 nM, RXRa partner concentration 30 nM)
Outline: as §1

[11] = test system: PPARg:RXRa DBDmut IVT, anti-RXR (DBD mutation: RXRa K156A/R161A, NR concentration 270 nM, RXRa partner concentration 90 nM)
Outline: as §1

[12] = test system: PPARg:RXRa IVT, anti-PPARg (NR concentration 270 nM, RXRa partner concentration 90 nM)
Outline: as §1

[13] = test system: PPARg DBDmut:RXRa IVT, anti-PPARg (DBD mutation: PPARg1 K132A/R137A, NR concentration 270 nM, RXRa partner concentration 90 nM)
Outline: as §1

[14] = test system: PPARg DBDmut IVT, anti-PPARg (DBD mutation: PPARg1 K132A/R137A, NR concentration 270 nM)
Outline: as §1

[15] = test system: PPARg homodimer (NR concentration 180 nM)
Outline: as §1

[16] = test system: PXR:RXRa (NR concentration 270 nM, RXRa partner concentration 90 nM)
Outline: as §1

[17] = test system: PXR homodimer (NR concentration 270 nM)
Outline: as §1

[18] = test system: RARa:RXR (NR concentration 270 nM, RXRa partner concentration 90 nM)
Outline: as §1

[19] = test system: RARa homodimer (NR concentration 270 nM)
Outline: as §1

[20] = test system: RARb:RXRa (NR concentration 270 nM, RXRa partner concentration 90 nM)
Outline: as §1

Sequence	PBM binding z-score [1]	PBM binding z-score [2]	PBM binding z-score [3]	PBM binding z-score [4]	PBM binding z-score [5]	PBM binding z-score [6]	PBM binding z-score [7]	PBM binding z-score [8]	PBM binding z-score [9]	PBM binding z-score [10]	PBM binding z-score [11]	PBM binding z-score [12]	PBM binding z-score [13]	PBM binding z-score [14]	PBM binding z-score [15]	PBM binding z-score [16]	PBM binding z-score [17]	PBM binding z-score [18]	PBM binding z-score [19]	PBM binding z-score [20]
ATTGAAAGGTCGTGAGGTGAGTATACAGAAAGGC	5.67	4.67	0.73	3.49	1.2	5.38	4.88	5.01	2.23	3.64	0.728	3.15	1.53	1.68	2.07	3.07	0.914	4.27	1.15	4.3
CAAACTAGGTCAAAGATCAAAGTCGAGCCAACCA	4.71	3.87	0.503	3.15	0.553	6.47	11.6	9.58	9.42	10.6	8.07	8.58	1.49	0.885	1.76	2.81	0.46	4.42	0.53	3.99
TCGAGGAGGTTAGTCGGGGCATTCAGCCAACATA	0.421	0.675	-0.136	1.21	-0.337	1.43	-0.118	0.893	1.23	0.779	1.28	0.923	-0.713	-1.04	0.777	1.05	0.348	0.897	-0.313	1.01
ATCGAAAGGTCGACGAGGTGAGTATTCACCGTTT	4.22	3.41	-0.275	2.63	0.0468	4.26	2.45	2.99	1.55	1.94	0.554	2.07	1.07	0.398	0.854	2.94	0.386	3.29	-0.0728	3.91
CAAACTAGGGCACCGGAAGGTCAAAGTCCGCATG	3.3	3.78	2.88	3.1	-0.115	4.89	6.22	6.02	2.51	5.06	7.77	7.55	1.16	0.324	1.96	4.06	0.773	4.68	0.355	4.01
GCAGACAGGTGAAACGCAGGTGACTCAGGGTGGC	0.0191	0.00841	-0.506	-0.401	-1.12	1.18	0.635	0.413	-0.264	-0.0702	0.661	1.27	-0.57	-0.659	-0.182	0.074	-0.467	0.675	-0.193	1.01
CCTTACGGGTCACTGACAGGCTATAGCATTTGGA	4.95	3.52	-0.0559	3.1	-0.0175	4.91	3.88	4.36	1.54	2.83	3.84	3.67	0.647	-0.225	2.27	2.94	-0.147	3.69	0.758	3.76
AGTCAAAGTTCACTAGGTAACATAAGATTCAGCT	4.79	5.28	3.12	3.27	1.4	4.86	7.49	6.62	3.82	5.79	2.79	5.27	1.65	1.65	3.16	4.33	3.16	2.97	2.25	4.79
ATCGAAAGGTCGACGAGGTGACTATACACCGTTT	4.76	3.44	0.283	3.17	0.252	4.53	3.26	3.2	1.22	2.33	1.03	2.4	1.08	0.608	1.89	3.44	0.829	3.99	0.449	4.01
CCTTGCGGGTCAAGGTTATAGCACGGGTGGTACG	4.66	3.22	0.11	2.6	-0.432	4.96	5.05	5.18	2.05	4.21	3.71	5.26	-0.0608	-0.506	2.01	2.93	0.309	3.7	0.296	3.82
TAGCCTAGGTCATTGGGCCAATATAGTACGCATC	4.69	3.66	1.13	2.95	0.235	4.38	4.57	4.16	1.53	3.46	3.03	4.13	0.385	0.532	1.58	1.83	-0.353	2.69	-0.0412	3.6
CCTAGTTGGTCAAAGTCACACACGCTATAGGTAC	0.342	0.505	0.567	0.625	0.603	0.517	1.35	1.68	0.915	1.46	1.7	1.52	0.647	0.822	1.59	0.0775	0.736	0.303	1.44	1.42
CCTAGCAGGCCAGGATCACTCAAGCATTTCGCTT	-0.0228	-0.302	-0.315	-0.395	-0.796	-0.414	-0.143	-0.455	-0.969	-0.909	0.271	-0.507	-1.72	-1.21	-0.29	-0.547	-0.646	-0.792	-0.0748	-0.149
CGTGCAAGGTCAAAGGTCAGTGAAGAGATGACGG	8.16	6.9	3.14	6.7	1.86	7.4	10.9	9.02	7.56	9.38	4.05	5.94	1.68	0.658	4.64	7.09	1.48	8.94	1.9	5.91

Reference: the supplement of paper PMC6555819
